Most compounds without a hit are left out; they make up all but 3.6% or so of the library.
mHTT-CaM PPI inh: mHTT-calmodulin interaction abrogation; AlphaScreen His-mHTT/GST-CaM binding, luminescence; inhibition, % at 15 µM; P42858; actives 3.6% (n = 190,000);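 further: 0% = both proteins with DMSO and 100% = one protein alone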
Target sequence (P42858 whole entry, looked up, stated change not applied): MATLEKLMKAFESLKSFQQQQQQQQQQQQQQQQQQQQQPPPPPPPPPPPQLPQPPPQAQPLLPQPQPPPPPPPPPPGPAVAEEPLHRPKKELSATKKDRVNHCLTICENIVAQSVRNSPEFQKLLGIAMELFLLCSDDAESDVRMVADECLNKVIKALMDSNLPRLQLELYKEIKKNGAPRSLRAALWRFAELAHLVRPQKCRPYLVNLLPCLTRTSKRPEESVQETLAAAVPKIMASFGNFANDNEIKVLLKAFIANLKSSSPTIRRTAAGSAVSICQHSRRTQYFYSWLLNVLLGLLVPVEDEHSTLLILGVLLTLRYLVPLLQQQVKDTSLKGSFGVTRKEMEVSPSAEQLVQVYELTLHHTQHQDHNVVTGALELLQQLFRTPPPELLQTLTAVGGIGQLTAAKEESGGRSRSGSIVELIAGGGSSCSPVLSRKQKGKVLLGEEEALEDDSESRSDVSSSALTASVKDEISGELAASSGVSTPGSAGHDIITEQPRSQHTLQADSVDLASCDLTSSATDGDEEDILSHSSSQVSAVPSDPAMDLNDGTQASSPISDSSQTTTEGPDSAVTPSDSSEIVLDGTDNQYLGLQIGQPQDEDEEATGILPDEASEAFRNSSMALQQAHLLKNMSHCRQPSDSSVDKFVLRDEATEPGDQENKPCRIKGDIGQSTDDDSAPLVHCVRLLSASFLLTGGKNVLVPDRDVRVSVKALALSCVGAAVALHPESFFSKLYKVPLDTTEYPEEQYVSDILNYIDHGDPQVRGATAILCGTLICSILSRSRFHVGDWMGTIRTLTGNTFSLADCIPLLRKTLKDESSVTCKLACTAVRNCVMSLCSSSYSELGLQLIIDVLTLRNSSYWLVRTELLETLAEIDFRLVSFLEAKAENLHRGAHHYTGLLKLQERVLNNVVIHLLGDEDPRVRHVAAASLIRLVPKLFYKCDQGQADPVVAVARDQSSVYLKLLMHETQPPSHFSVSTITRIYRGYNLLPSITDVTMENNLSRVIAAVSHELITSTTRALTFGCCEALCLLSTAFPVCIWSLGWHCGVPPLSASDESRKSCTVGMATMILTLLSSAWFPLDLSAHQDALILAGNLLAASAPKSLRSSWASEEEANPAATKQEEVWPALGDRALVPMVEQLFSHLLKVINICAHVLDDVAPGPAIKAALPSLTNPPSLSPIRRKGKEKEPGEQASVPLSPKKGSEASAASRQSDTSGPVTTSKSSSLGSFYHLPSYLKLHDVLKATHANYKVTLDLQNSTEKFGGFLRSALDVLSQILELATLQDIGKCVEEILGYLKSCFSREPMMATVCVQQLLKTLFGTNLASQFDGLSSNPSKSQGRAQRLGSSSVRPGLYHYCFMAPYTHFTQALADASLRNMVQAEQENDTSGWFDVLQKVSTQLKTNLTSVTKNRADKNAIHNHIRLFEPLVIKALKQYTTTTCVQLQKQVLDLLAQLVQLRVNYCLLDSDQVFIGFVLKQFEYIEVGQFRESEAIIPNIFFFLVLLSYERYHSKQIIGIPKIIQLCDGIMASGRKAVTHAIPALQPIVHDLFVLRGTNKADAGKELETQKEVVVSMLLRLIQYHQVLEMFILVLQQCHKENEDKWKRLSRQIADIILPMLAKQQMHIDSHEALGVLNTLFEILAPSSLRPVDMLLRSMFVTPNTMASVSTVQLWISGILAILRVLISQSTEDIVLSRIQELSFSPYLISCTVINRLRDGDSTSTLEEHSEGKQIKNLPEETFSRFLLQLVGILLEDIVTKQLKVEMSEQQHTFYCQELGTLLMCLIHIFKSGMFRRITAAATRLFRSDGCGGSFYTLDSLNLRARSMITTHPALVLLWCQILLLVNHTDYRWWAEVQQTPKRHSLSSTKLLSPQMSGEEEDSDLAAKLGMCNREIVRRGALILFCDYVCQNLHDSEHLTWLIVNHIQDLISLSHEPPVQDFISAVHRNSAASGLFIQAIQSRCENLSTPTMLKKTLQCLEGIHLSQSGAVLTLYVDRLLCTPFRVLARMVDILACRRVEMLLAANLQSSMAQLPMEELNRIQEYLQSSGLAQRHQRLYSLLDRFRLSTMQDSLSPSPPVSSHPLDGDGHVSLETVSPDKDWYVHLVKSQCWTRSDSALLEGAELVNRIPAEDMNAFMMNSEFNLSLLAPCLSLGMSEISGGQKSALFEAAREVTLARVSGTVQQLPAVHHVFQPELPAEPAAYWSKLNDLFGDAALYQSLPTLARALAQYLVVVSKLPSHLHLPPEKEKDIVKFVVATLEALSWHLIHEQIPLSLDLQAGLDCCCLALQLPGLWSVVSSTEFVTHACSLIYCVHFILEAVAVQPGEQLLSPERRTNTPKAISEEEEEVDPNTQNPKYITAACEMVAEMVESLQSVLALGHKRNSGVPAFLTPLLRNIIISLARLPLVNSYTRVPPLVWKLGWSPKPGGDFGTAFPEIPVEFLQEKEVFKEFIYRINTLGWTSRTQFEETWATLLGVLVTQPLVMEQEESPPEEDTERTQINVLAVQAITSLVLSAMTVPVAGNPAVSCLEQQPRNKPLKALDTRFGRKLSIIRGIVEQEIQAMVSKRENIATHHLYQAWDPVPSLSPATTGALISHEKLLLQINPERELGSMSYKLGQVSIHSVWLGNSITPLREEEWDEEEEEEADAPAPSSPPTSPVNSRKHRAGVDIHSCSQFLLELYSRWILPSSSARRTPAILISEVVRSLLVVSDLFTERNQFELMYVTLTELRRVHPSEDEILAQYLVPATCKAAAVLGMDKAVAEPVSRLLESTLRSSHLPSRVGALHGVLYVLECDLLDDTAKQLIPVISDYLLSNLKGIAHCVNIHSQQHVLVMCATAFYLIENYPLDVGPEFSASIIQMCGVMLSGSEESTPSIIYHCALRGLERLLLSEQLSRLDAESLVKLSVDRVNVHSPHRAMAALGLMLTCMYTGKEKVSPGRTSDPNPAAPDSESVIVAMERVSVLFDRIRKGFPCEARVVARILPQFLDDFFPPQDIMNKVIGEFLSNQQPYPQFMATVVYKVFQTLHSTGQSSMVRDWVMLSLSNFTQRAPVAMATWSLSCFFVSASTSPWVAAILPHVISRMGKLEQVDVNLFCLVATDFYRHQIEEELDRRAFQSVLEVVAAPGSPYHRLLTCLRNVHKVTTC
Pf apPOL inh: Pf-apPOL DNA polymerase inhibition. Recombinant Pf-apPOL, molecular beacon fluorescence, 1.5 h. inhibition, % at 10 µM. actives 0.25% (n = 210,000). AID 1794808
Starred values were filed as active, the others as inactive; x = no result given. No stated cut-off is given here; in the data, active means inhibition above about 50%; inactive means the rest.

SMILES	mHTT-CaM PPI inh	Pf apPOL inh
CCOc1ccc(NC(=O)COc2ccccc2)c([N+](=O)[O-])c1	23	-4
COc1ccccc1C=C1Oc2c(ccc3c2CN(Cc2cccnc2)CO3)C1=O	42	-28
O=C(c1cc(-c2ccc3c(c2)OCO3)on1)N1CCCC1c1cccc(F)c1 (stereo unspecified)	-7	-2
O=C(c1ccc2c(c1)OCO2)N1CCN(c2nc(CN3CCOCC3)cs2)CC1	9	-1
Cc1cccc(N2CCN(C(=O)c3ccc(Cl)cc3)CC2)c1C	-5	-9
CCCC(=O)N1CCCC(c2ccnc(Nc3ccc(C)cc3)n2)C1 (stereo unspecified)	3	-2
O=C1C(c2cccs2)N(Cc2ccc3c(c2)OCO3)C(=O)CN1c1ccccc1 (stereo unspecified)	-5	4
Cc1ccc(-n2cc3c(c2-c2ccccc2)c(=O)n(C)c(=O)n3C)cc1	22	5
CC(=O)OC1CC(=O)OC(C)(C)C2CC(=O)C3(C)C(CCC4(C)C(c5ccoc5)OC(=O)C5OC543)C12C (stereo unspecified)	x	-4
Nc1c(C(=O)NCc2ccc(Cl)cc2)nnn1-c1ccc2c(c1)OCCO2	-6	-9
Oc1cc(O)c2ncccc2c1	100*	1
O=C(Nc1ccccc1)C(=O)c1c(O)[nH]c2ccccc12	-4	-5
Cc1oc(C)c2c(=O)cc(-c3ccc4c(c3)OCO4)cc(O)c12	53*	6
N#C/C(=C\c1ccc(-c2ccc(Cl)c(Cl)c2)o1)c1[nH]nc(N)c1C#N	95*	-7
Cc1ccccc1C(=O)Nc1cccc(NC(=O)c2sc3ccccc3c2Cl)c1	0	-8
Nc1nc2nc(SCC(=O)Nc3nc(-c4ccccc4)cs3)[nH]c2c(=O)[nH]1	46	-6
Cc1cc(NC(=O)C2CCCN(c3nnc4cccc(C)n34)C2)ccc1F (stereo unspecified)	36	-2
O=S(=O)(NC(=NC1CCCCC1)c1ccccc1)c1cccs1	-2	-1
COc1cccc(N2CCN(c3ncc4c(n3)CCN(Cc3cccc(F)c3)C4)CC2)c1	58*	-3
O=C(c1nnn(-c2ccccc2F)c1-c1ccccn1)N1CCN(c2ncccn2)CC1	0	-5
c1ccc2c3c([nH]c2c1)CCCCCC3	x	-7
Cc1cc(C)c2ccc(C=O)nc2c1O	69*	-11
CC1C(c2ccc(N(C)C)cc2)NC(c2ccc(N(C)C)cc2)C(C)C1O (stereo unspecified)	17	-9
O=C(c1ccc(Cl)cc1)N1CCCC2(CC(c3cccc(Cl)c3)=CO2)C1 (stereo unspecified)	-9	-2
COc1ccc(NC(=O)CSc2cccc3cccnc23)c([N+](=O)[O-])c1	28	-13
SMILES	mHTT-CaM PPI inh	Pf apPOL inh
Nc1ccc2nc(-c3cc(Cl)c(N)c(Cl)c3)[nH]c2c1	54*	2
CC(=O)N1CCN(CC(=O)N2N=C(c3ccc(C)cc3)CC2c2ccc(C)cc2)CC1 (stereo unspecified)	71*	-11
O=C1C(=Cc2ccc3c(c2)OCO3)Oc2c1ccc1c2CN(Cc2ccccn2)CO1	100*	-38
Cc1ccc(-c2ccc(CN3C(C(C)C)C(=O)N(Cc4cn(CCC5OCCO5)nn4)CCS3(=O)=O)cc2)c(C)c1 (stereo unspecified)	74*	-3
O=C(c1cccc(Cl)c1)N1CCC2(C1)NC(=O)N(Cc1ccccc1)C2=O (stereo unspecified)	11	-4
Cc1ccccc1NC(=O)CSCc1cccc(Cl)c1	-18	18
Cc1cc(C)c(S(=O)(=O)N=C2C=CC(=O)C=C2)c(C)c1	39	-4
CC(C)(C)c1ccc(-c2cc(=O)c3cc(N)ccc3o2)cc1	38	-4
CC(=O)Nc1ccccc1/C=C/c1ccc2cccc(O)c2n1	26	4
O=C(Cc1c(F)cccc1Cl)Nc1nnc(C2CC(=O)N(c3ccccc3)C2)o1 (stereo unspecified)	64*	4
COCCN1COc2ccc3c(=O)c(-c4ccc(OC)c(OC)c4)c(C)oc3c2C1	-1	-11
Cc1ccc(NC(=O)N2CCC3(CC2)Nc2cc(F)ccc2-n2cccc23)cc1Cl	77*	5
COc1cccc(C(=O)N2CCc3c(c(COCc4ccc(Cl)cc4)nn3C)C2)c1	26	-1
Cc1ccc(N2COc3cc4c(cc3C2)OCO4)cc1C	18	-1
COc1ccc(C=Nc2cc(C)ccc2C)cc1OC	0	-5
COc1cccc(C2c3sc(=O)[nH]c3SC3C4CCC(C4)C23)c1O (stereo unspecified)	49	-6
O=C(Oc1ccc2c(c1)OC(=CC1=Cc3ccccc3OC1)C2=O)c1cccs1	79*	-2
CC1CCCN(C(=O)c2ccc(Cl)cc2[N+](=O)[O-])C1 (stereo unspecified)	3	80*
O=C(CSc1nc2ccsc2c(=O)n1Cc1ccc2c(c1)OCO2)NCc1ccccc1	1	-3
COc1ccc(NC(=O)Nc2cc(-c3cn4nc(OC)ccc4n3)ccc2C)c(OC)c1	12	0
COc1ccccc1/C=C1\N=C(c2cc([N+](=O)[O-])ccc2Cl)OC1=O	-1	3
Cc1ccccc1/C=C1/SC(=Nc2ccccc2)NC1=O	48	-1
O=C(Nc1ccc(N2CCCC2)cc1)c1ccccc1[N+](=O)[O-]	84*	-6
COc1ccc(-c2csc(Nc3ccc(S(N)(=O)=O)cc3)n2)cc1OC	50*	-6
Cc1cc(C(C)(C)C)ccc1OCCNCCO	-3	-1
SMILES	mHTT-CaM PPI inh	Pf apPOL inh
COc1ccc(C2C3=C(CCCC3=O)NC3=C2C(=O)c2ccccc23)cc1 (stereo unspecified)	61*	-2
Cc1c(-c2ccc(/C=C3\SC(=N)NC3=O)o2)ccc([N+](=O)[O-])c1C	41	2
CC(C)(C)c1cc(CN2CCC(O)CC2)cc(C(C)(C)C)c1O	-4	14
CC(C)(C)N1Cc2nnn(Cc3ccccc3)c2-c2cc(F)ccc2S1(=O)=O	-6	-2
Cc1ccc(N2COc3cc4c(cc3C2)OCO4)cc1	14	-5
COc1ccc(C2=NN3C(C2)c2cc(OC)ccc2OC3c2cc(OC)c(OC)c(OC)c2)cc1 (stereo unspecified)	59*	-16
Nc1cccc(C(=O)Nc2ccccc2)c1	-2	-5
Cc1ccc2cccc(OCc3ccccc3)c2n1	-6	10
CCCC(=O)NC(c1ccccc1OC)c1ccc2cccnc2c1O (stereo unspecified)	99*	7
Oc1c(C(Nc2cccc(C(F)(F)F)c2)c2ccccn2)ccc2cccnc12 (stereo unspecified)	99*	-114
COc1ccc(OC)c(-c2cc3ccc(OC(C)=O)cc3oc2=O)c1	2	-8
Cc1ccc(C2=NC3(CCNCC3)NC(c3cc(Cl)ccc3O)C2)cc1C (stereo unspecified)	10	0
Cc1ccccc1-c1cncc(C(=O)NCC2CCCO2)c1 (stereo unspecified)	-6	-2

Source: PubChem BioAssay
